Test systems include SR leukemia; RPMI-8226 leukemia; OVCAR-8 ovarian; OVCAR-4 ovarian; SK-OV-3 ovarian; IGROV1 ovarian; OVCAR-3 ovarian; HS 578T breast; NCI/ADR-RES ovarian; T-47D breast; BT-549 breast; MDA-MB-435 melanoma; SW-620 colon; MCF7 breast; HCT-116 colon; HCC-2998 colon; KM12 colon; OVCAR-5 ovarian.
What all share (assay): NCI-60 one-dose screen, 48 h (100 = growth as untreated, 0 = no growth, -100 = all killed)
What all share (conditions): 10 µM unless noted

This is part of a sample that, as a whole, favours compounds with a hit. Of some 83,000 tested, about 20% had one in any assay.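 Treatment: one concentration, 48 hours, 96-well format. Scoring: percent growth, with anything below 10 considered active.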 Values without a mark were called inactive. Activity calls are given as the source filed them.

As for `COC(=O)/C(Br)=C/c1c[nH]c2ccc(Br)cc12`, the growth with SR leukemia is -6.18% (active); in the assay on RPMI-8226 leukemia it was 53.9%; with OVCAR-8 ovarian, 86.6%; in the assay on OVCAR-4 ovarian it was 87.2%; in the assay on SK-OV-3 ovarian, 92%; in the assay on IGROV1 ovarian, -17.7% (active). The growth in the assay with OVCAR-3 ovarian is 82.6%; in the assay on HS 578T breast, 100%; in the assay on NCI/ADR-RES ovarian, 80.4%; in the assay on T-47D breast, 72%; with BT-549 breast, 88.7%; in the assay on MDA-MB-435 melanoma it was 85.7%. The growth is 94.4% in the assay with SW-620 colon; 75% with MCF7 breast; 69.1% with HCT-116 colon; 102% in the assay on HCC-2998 colon; 92% in the assay with KM12 colon.

As to `CCCCCCCCc1ccc(CCC(N)(CO)CO)cc1`, the growth with SR leukemia was -32.8% (active); with RPMI-8226 leukemia, -23.2% (active); in the assay on OVCAR-8 ovarian, -68.6% (active); in the assay on OVCAR-5 ovarian, 56.8%; in the assay on SK-OV-3 ovarian, 83.6%; in the assay with IGROV1 ovarian it was -37.9% (active). The growth is -47.9% (active) in the assay with OVCAR-3 ovarian; 9.65% (active) in the assay on NCI/ADR-RES ovarian; 34% in the assay on T-47D breast; 73.5% with BT-549 breast; -43.6% (active) in the assay with MDA-MB-435 melanoma; -83.8% (active) in the assay with SW-620 colon. The growth in the assay with MCF7 breast was -69% (active); with HCT-116 colon, -69.8% (active); in the assay on HCC-2998 colon, -85.6% (active); in the assay on KM12 colon, -66.5% (active).

`Cc1cc2cn3c4ccc(O)cc4nc(N)c3c2cc1C`: the growth in the assay on SR leukemia was -23.5% (active); with RPMI-8226 leukemia it was -20.1% (active); in the assay with OVCAR-8 ovarian, 5.39% (active); in the assay with OVCAR-5 ovarian, 28.9%; in the assay on OVCAR-3 ovarian, 16.5%; in the assay with HS 578T breast, -16.3% (active). Also, the growth in the assay with NCI/ADR-RES ovarian is 9.17% (active); with MDA-MB-435 melanoma it was -31.2% (active); with SW-620 colon, 11%; with MCF7 breast, -46.8% (active); in the assay on HCT-116 colon, -100% (active); with KM12 colon, 6.3% (active).

Take `O=C1c2cc([N+](=O)[O-])ccc2-c2cc(Cl)c(NC(=O)C(F)(F)F)cc21`: the growth is 98.6% in the assay on SR leukemia; 102% with RPMI-8226 leukemia; 121% with OVCAR-8 ovarian; 104% in the assay with OVCAR-5 ovarian; 111% in the assay with SK-OV-3 ovarian; 110% in the assay on IGROV1 ovarian. Further, the growth with OVCAR-3 ovarian was 133%; with NCI/ADR-RES ovarian it was 105%; with T-47D breast, 85.2%; in the assay with BT-549 breast, 108%; in the assay with MDA-MB-435 melanoma, 114%; in the assay with MCF7 breast, 35.8%. In addition, the growth in the assay on HCT-116 colon was 104%; in the assay on HCC-2998 colon, 104%; with KM12 colon it was 114%.

Turning to `Cc1ccc(S(=O)(=O)NC(CCC(=O)Nc2ccccc2)C(=O)Nc2ccccc2)cc1` (stereo not given), the growth is 4.65% (active) with SR leukemia; -17.1% (active) in the assay on RPMI-8226 leukemia; -10.9% (active) in the assay on OVCAR-8 ovarian; -8.85% (active) in the assay with OVCAR-5 ovarian; -4.83% (active) in the assay with OVCAR-4 ovarian; -25.1% (active) in the assay on IGROV1 ovarian. Moreover, the growth with OVCAR-3 ovarian is -42% (active); in the assay with HS 578T breast it was 2.98% (active); in the assay with NCI/ADR-RES ovarian, -24.7% (active); in the assay on BT-549 breast it was -14.9% (active); with MDA-MB-435 melanoma, -1.32% (active); with MCF7 breast, -8.66% (active). The values for the growth in the assay on HCT-116 colon, with HCC-2998 colon and in the assay with KM12 colon were -49.5% (active), 0.86% (active) and 0.4% (active), respectively.

Consider `O=C(/C=C1\C(=O)N(Cc2ccc([N+](=O)[O-])cc2)c2ccccc21)c1ccc(OCCN2CCCC2)cc1`, for which the growth with SR leukemia was -19% (active); in the assay on RPMI-8226 leukemia it was 28.4%; with OVCAR-8 ovarian, 66%; with OVCAR-4 ovarian, 64.9%; with SK-OV-3 ovarian it was 102%; with IGROV1 ovarian, 74.9%. Further, the growth in the assay with OVCAR-3 ovarian is 62.7%; in the assay on HS 578T breast it was 50.1%; with NCI/ADR-RES ovarian, 75.6%; in the assay on T-47D breast, 56.3%; with BT-549 breast it was 81.5%; in the assay with MDA-MB-435 melanoma, 48.2%. The growth in the assay on SW-620 colon was 18.7%; in the assay with MCF7 breast, 22.3%; in the assay with HCT-116 colon it was 12.2%; with HCC-2998 colon, 101%; with KM12 colon, 90.1%.

Take `O=C(N/N=C/c1cc(Cl)ccc1O)C(=O)N/N=C/c1cc(Cl)ccc1O`: the growth with SR leukemia was 51.3%; with RPMI-8226 leukemia it was 71.9%; in the assay on OVCAR-8 ovarian it was 60.8%; in the assay with OVCAR-5 ovarian, 72.5%; in the assay on SK-OV-3 ovarian, 64.1%; with IGROV1 ovarian, 50.3%. In addition, the growth was 15.5% in the assay with OVCAR-3 ovarian; 44.2% in the assay with NCI/ADR-RES ovarian; 73.5% in the assay with T-47D breast; 67.8% in the assay with MDA-MB-435 melanoma; 61.3% with SW-620 colon; 61.3% in the assay with MCF7 breast. Further, the results for the growth in the assay with HCT-116 colon, with HCC-2998 colon and in the assay on KM12 colon were 60.2%, 59.5% and 59.1%, respectively.

Consider `CC1=C(C)C[C@]2(C(=O)O[C@H]3CCCC[C@@H]32)[S@](=O)C1`, for which the growth in the assay on SR leukemia is 92.3%; in the assay on RPMI-8226 leukemia it was 111%; in the assay with OVCAR-8 ovarian, 105%; with OVCAR-4 ovarian, 106%; in the assay on SK-OV-3 ovarian, 110%; with IGROV1 ovarian it was 113%. Also, the growth with OVCAR-3 ovarian is 107%; with HS 578T breast, 107%; in the assay on NCI/ADR-RES ovarian, 104%; in the assay on T-47D breast, 105%; in the assay with BT-549 breast, 91.6%; in the assay with MDA-MB-435 melanoma, 103%. Also, the growth in the assay on SW-620 colon was 110%; in the assay on MCF7 breast, 95%; in the assay with HCT-116 colon, 108%; in the assay with HCC-2998 colon, 95%; with KM12 colon, 101%.

As for `c1ccc(Nc2ccccn2)cc1`, the growth in the assay with SR leukemia is 80.2%; in the assay on RPMI-8226 leukemia, 89.1%; with OVCAR-8 ovarian, 107%; in the assay on OVCAR-5 ovarian it was 106%; in the assay with SK-OV-3 ovarian it was 105%; in the assay on IGROV1 ovarian, 101%. For the same compound, the growth in the assay with OVCAR-3 ovarian was 116%; in the assay on HS 578T breast, 106%; with NCI/ADR-RES ovarian, 109%; with T-47D breast it was 101%; in the assay on BT-549 breast it was 98.8%; with MDA-MB-435 melanoma, 112%. The growth in the assay on SW-620 colon is 110%; in the assay on HCT-116 colon, 103%; in the assay with HCC-2998 colon it was 114%; with KM12 colon, 104%.

For the compound `Cc1ccc2c(c1)C(=O)CCS2`, the growth in the assay with SR leukemia is 118%; with RPMI-8226 leukemia, 100%; in the assay on OVCAR-8 ovarian it was 100%; in the assay on OVCAR-5 ovarian, 97.5%; with SK-OV-3 ovarian, 95%; in the assay with OVCAR-3 ovarian, 115%. Besides, the growth was 111% with NCI/ADR-RES ovarian; 106% in the assay on T-47D breast; 101% in the assay with BT-549 breast; 104% in the assay with MDA-MB-435 melanoma; 97.1% in the assay on SW-620 colon; 93.3% in the assay on MCF7 breast. For the same compound, the growth in the assay with HCT-116 colon was 103%; in the assay on HCC-2998 colon, 99.6%; with KM12 colon it was 108%.

For the origin of these results see PubChem BioAssay (NCI).
